Hits are enriched below; roughly 4.7% of the tested compounds scored in any of these assays.
TRHR ag: qHTS for Small Molecule Agonists and Allosteric Enhancers of Human TRH Receptor: Primary Screen for Agonists. TRHR cells, calcium flux fluo-8, FDSS agonist mode. activation, % at 2 µM. 360,000 tested, 0.18% active. AID 493084, 2011; note: 0% is about no effect
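Fluo-8-loaded TRHR cells; 10 s baseline, compound added, kinetic Ca2+ fluorescence read 1/s, agonist mode.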
D1 potentiator: Potentiators of Human D1 Dopamine Receptor: qHTS | D(1A) dopamine receptor (Homo sapiens), P21728 | HEK293 TREx D1 cells, calcium flux, dopamine EC20 potentiation | potentiation, % at 10 µM | 360,000 tested, 0.036% active; in the data active = potentiation above about 30%; note: 0% is about no effect
Target sequence (P21728 whole entry, looked up): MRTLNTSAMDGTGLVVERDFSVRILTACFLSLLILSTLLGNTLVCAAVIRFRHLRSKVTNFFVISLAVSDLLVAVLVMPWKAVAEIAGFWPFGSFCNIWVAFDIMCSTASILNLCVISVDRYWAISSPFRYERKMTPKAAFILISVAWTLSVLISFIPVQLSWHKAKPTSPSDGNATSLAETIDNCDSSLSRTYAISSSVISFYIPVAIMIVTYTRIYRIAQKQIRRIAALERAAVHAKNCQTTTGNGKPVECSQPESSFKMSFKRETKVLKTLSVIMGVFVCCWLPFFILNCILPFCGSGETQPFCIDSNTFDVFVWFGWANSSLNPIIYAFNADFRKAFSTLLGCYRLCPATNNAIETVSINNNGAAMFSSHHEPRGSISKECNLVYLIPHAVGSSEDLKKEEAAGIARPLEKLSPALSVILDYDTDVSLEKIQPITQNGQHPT
D1 agonist: Allosteric Agonists of the Human D1 Dopamine Receptor: qHTS. AID 504660, 2011. activation, % at 2 µM. 360,000 tested, 1% active. HEK293 T-REx D1 cells, calcium flux, agonist mode. D(1A) dopamine receptor (Homo sapiens), P21728; note: 0% is about no effect
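Tetracycline-induced HEK293 TREx D1 cells, force-coupled to calcium signalling, were dye-loaded with a no-wash calcium kit. Compound was pin-added after a 10 s baseline. Fluorescence was read kinetically at 1 cycle/s for 180 s, with calcium rises flagged as agonism.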
D1 antag: Antagonist of Human D 1 Dopamine Receptor: qHTS. HEK293 TREx D1 cells, calcium flux, dopamine EC80; stronger effect = lower value. AID 504652, 2011. 360,000 tested, 3.2% active. activity change, negative = inhibition, % at 10 µM; in the data active = activity change below about -30%; note: % is set by controls: 0 for no effect and ±100 for the full control effect
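Compound effects on dopamine-evoked calcium signalling were measured in tetracycline-induced HEK293 Trex D1 cells. Dopamine at EC80 followed a 180 s compound pre-read, and fluorescence was tracked kinetically for 180 s more.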
TRHR enhancer: qHTS for Small Molecule Agonists and Allosteric Enhancers of Human TRH Receptor: Primary Screen for Enhancers. TRHR cells, fluo-8 calcium fluorescence, EC20 TRH enhancement. enhancement, % at 2 µM. Thyrotropin-releasing hormone receptor (Homo sapiens), P34981. 360,000 tested, 0.66% active; in the data active = enhancement above about 30%; note: 0% is about no effect
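TRHR-expressing cells loaded with fluo-8 calcium dye were read kinetically (ex 480/em 530) during compound addition, then stimulated with an EC20 of TRH (10 nM final). Enhancement of the Gq-mediated intracellular calcium response was scored.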
Starred values were filed as active, the others as inactive; / = not tested or not shown. Cut-off read from the data, not from the text of the source, unless noted: active = activation above about 30%; inactive = the rest.

SMILES	TRHR ag	D1 potentiator	D1 agonist	D1 antag	TRHR enhancer
O=[N+]([O-])c1cc(Cl)c(O)c2ncccc12	-0.2	-2.1	2.9	1.4	-1.6
Cc1ccc(-c2nnc(Nc3ccc(O)cc3)c3ccccc23)cc1S(=O)(=O)N1CCCCC1	-0.1	0.2	-2.2	-17.5	30.1*
CCCn1nc2cc(C(=O)NCC34CC5CC(CC(C5)C3)C4)ccc2c1OCC	-0.9	0.1	5.9	2.7	5.1
O=C(c1ccco1)N1N=C(c2ccc(Br)cc2)CC1(O)C(F)(F)F (stereo not drawn)	0.7	-5.4	5.6	-45.7*	19.3
COc1ccc(CC(=O)OCC(=O)N2CCN(S(=O)(=O)c3ccc(C)cc3C)CC2)cc1	0.2	-6.2	5.3	-89.9*	4.9
CCOC(=O)c1ccc(N2C(=O)c3n[nH]c(-c4ccco4)c3C2c2ccc(F)cc2)cc1 (stereo not drawn)	4.6	2.6	11.9	26.3	7.3
CCc1noc(N)c1C(=O)Nc1ccc(F)c(Cl)c1	-0.7	-3.0	1.2	-35.5*	-5.8
Cc1c(NS(=O)(=O)c2ccc3c(c2)CCN3C(=O)C2CC2)c(=O)n(-c2ccccc2)n1C	-0.8	-2.1	-0.3	-35.0*	-1.8
O=C(COc1ccc(Cl)cc1)Nc1ccc(N2CCN(C(=O)c3ccco3)CC2)cc1	-0.7	-7.9	16.9	-31.2*	-8.6
COCCN(C(=O)c1cccc(-n2cnnn2)c1)c1c(N)n(CC(C)C)c(=O)[nH]c1=O	0.7	-6.4	-0.8	-39.9*	-9.6
CCOc1ccc(-n2nnnc2SCC(=O)NNC(=O)c2ccco2)cc1	-1.0	7.8	1.7	-37.6*	0.4
Cc1cc(O)ccc1N/C=C1\CCCC1=O	0.2	1.5	6.9	15.8	2.6
COc1ccc(-c2nn(-c3ccccc3)cc2C(=O)Nc2ccc(C(=O)O)cc2)cc1	0.4	-6.4	1.5	-1.4	10.1
COc1cc(CCC(=O)Nc2ccc(S(=O)(=O)NC3=NCCCCC3)cc2)cc(OC)c1OC	0.1	-6.2	-0.5	-16.9	5.9
CCSC1=NCCN1S(=O)(=O)c1ccc(NC(C)=O)cc1	0.9	-3.1	-2.1	-8.5	-4.0
COc1ccc(NC(=O)c2cc3c(=O)n(Cc4cccs4)ccc3nc2C)c(OC)c1	-0.6	-4.0	0.5	3.9	11.1
Oc1ccc2ccc3[nH]cnc3c2c1	-0.6	-1.8	2.3	7.8	3.2
CCc1cccc(C)c1NC(=O)CSc1nnc(CC)n2c1cc1occc12	0.0	0.1	1.5	6.9	-2.0
CN1CCN(/N=C/c2ccc(-c3ccc([N+](=O)[O-])cc3Cl)o2)CC1	12.0	-8.9	52.1*	-7.9	3.5
Cc1ccc(C)c(N2CCN(CCCNC(=O)c3cnn(-c4cccc(Cl)c4)c3C3CCN(C(=O)OC(C)(C)C)CC3)CC2)c1	-0.4	2.8	5.7	10.1	-7.2
COc1ccc(NC(=S)NCc2ccc(F)cc2)c(OC)c1	-0.8	-16.6	3.6	-30.8*	-4.7
COc1ccc(OC(C)C(=O)Nc2ccc([N+](=O)[O-])cc2)cc1 (stereo not drawn)	0.9	-1.5	22.6	-44.4*	19.8
CCc1nn(CC(=O)NCCN(CC(C)C)CC(C)C)c(=O)c2cc3sc(C)cc3n12	-0.4	-2.8	-0.8	3.5	54.7*
CCNC(=O)c1nn(-c2ccccc2C)nc1CO	1.0	-2.3	0.0	3.9	-2.4
O=C(NC1CCCc2ccccc21)c1cccc(Br)c1 (stereo not drawn)	-0.6	-2.0	3.2	-44.5*	-2.2
SMILES	TRHR ag	D1 potentiator	D1 agonist	D1 antag	TRHR enhancer
COc1ccc(/C=N/NC(=O)c2cccc(OC(F)(F)C(F)F)c2)cc1O	-0.4	-7.9	1.6	-3.8	9.7
COC(=O)NC(=S)Nc1ccc(Oc2ccc(Cl)cc2)c(Cl)c1	-0.5	-5.2	6.1	-35.4*	0.0
COc1cccc(NC(=O)C2CCCN(S(=O)(=O)c3c(C)[nH]c(=O)[nH]c3=O)C2)c1 (stereo not drawn)	0.4	5.9	-0.2	0.9	-6.1
NC(=O)NC(Cc1ccccc1)C(=O)Nc1ccc(S(N)(=O)=O)cc1 (stereo not drawn)	0.8	-1.2	0.2	-75.6*	6.9
Cc1ccc(S(=O)(=O)n2nc(-c3ccccc3)nc2NCc2ccc(Cl)cc2)cc1	3.3	0.1	4.5	-56.9*	5.5
Cc1ccc(-c2cn3cccnc3n2)cc1	-0.3	0.2	-0.2	-11.0	6.6
